GBA mod – human lysosomal glucosylceramidase modulation; purified enzyme, resorufin glucoside fluorescence (screen aimed at inhibitors), 20 min; actives 1.1% (n = 48,000); AID 360; Potency, µM; P04062; in the data active means potency below about 15 µM; inconclusive means mostly about 16 µM to 33 µM;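 further: the screen sought inhibitors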
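Normal human glucocerebrosidase (0.2 nM final) was assayed with resorufin β-D-glucopyranoside (30 uM final) in 50mM citric acid/KH2PO4, 10mM sodium taurocholate, 0.01% tween-20, pH 5.9. Compounds were titrated; fluorescence (Ex 548, Em 600) read after 20 min at RT.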
Casp7 inh – allosteric or competitive inhibitors of human caspase-7; actives 0.02% (n = 75,000); P55210; recombinant caspase-7, Ac-DEVD-AFC fluorescence rate; AID 889; Potency, µM (top dose mostly 57.5 µM), inactives show top-dose activity change, negative = inhibition, hits mostly inhibitors; active means well fitted inhibition curve with a large enough effect in the main read-out, with a control signal flat, not every such curve was filed as active; inconclusive means small, poorly fitted or top-dose-only effect, or a change in a side signal; further: % of control where 0% means no effect
HEK293 cAMP ctrl – raises cAMP in parental HEK293 cells, TSHR agonist counter-screen | parental HEK293 CNG cAMP sensor, membrane potential fluorescence | Potency, µM (highest dose often 57.1 µM), inactives show at the top dose activation, hits mostly activators | actives 2.5% (n = 73,000) | AID 938; further: % of control where 0% means no effect; nearly all actives have a fitted effect of over 55% in size
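Counterscreen for endogenous-receptor signalling: CNG-channel HEK 293 cells report cAMP rise by membrane depolarization. After 60 min dye equilibration with 100 uM RO 20-1724, compounds incubated 30 min before bottom-read fluorescence at 590 nm.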
TSHR agonist – TSH receptor (human) agonism. P16473. HEK293-CNG-TSHR cells (CNG channel as cAMP sensor), membrane potential dye, cAMP. Potency, µM (doses to about 57.1 µM), inactives show at the top dose activation, usual class: activators. actives 0.48% (n = 73,000). AID 926; active means well fitted activation curve with a large enough effect in the main read-out, with a control signal flat, not every such curve was filed as active; inconclusive means small, poorly fitted or top-dose-only effect, or a change in a side signal; inactive means no such curve, though single readings can be large or run the other way; % of control where 0% means no effect;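 further: the control signal comes from parental cells without the receptor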
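cAMP rise detected as CNG-channel membrane depolarization by fluorescent dye (emission 590 nm), 30 min after compound, following 60 min dye loading containing 100 uM RO 20-1724 at room temperature. Cells: TSHR/CNG HEK 293, with parental CNG HEK 293 as control.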
ERK AVP inh – blocks ERK signaling stimulated by vasopressin; HEK293-V1b, vasopressin-stimulated pERK AlphaScreen; Potency, µM (top dose mostly 57.5 µM), inactives show at the highest dose activity, negative = inhibition, most hits filed as inhibitors; actives 0.99% (n = 72,000); further: on the % scale 0 is the no-effect control and ±100 the full control effect; nearly all actives have a fitted effect of over 55% in size
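qHTS, compounds titrated on V1b-expressing HEK293 cells. Preincubation 30 min at 37C, vasopressin 25 nM for 5 min, lysis 10 min, bead incubation 5 hr at room temperature.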
Casp1 inh – blocks human caspase-1 allosterically or competitively; P29466; Caspase-1 enzyme, Ac-WEHD-AFC fluorogenic rate; Potency, µM (highest dose often 57.5 µM), for the others: top-dose activity change, negative = inhibition, usual class: inhibitors; actives 0.03% (n = 75,000); AID 900;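 further: plate controls were vehicle for no effect and no substrate for full effect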
* marks the source's active call; other numbers are inactive results; ? = inconclusive; nt = no result shown; [ ] = remark or other dose. Sampled rows, rich in hits. Any-hit rate of the full collection: about 4.5%. Unless noted, the call rests on the fitted dose curve; in most records, active means well fitted curve in the direction sought with a large enough effect; inconclusive means small, poorly fitted or top-dose-only effect, or another doubt; inactive means no such curve, though single readings can be large; an effect the other way counts as inactive or inconclusive. Potency means the concentration at half of the fitted maximal effect.

SMILES	GBA mod	Casp7 inh	HEK293 cAMP ctrl	TSHR agonist	ERK AVP inh	Casp1 inh
CCCCc1c(O)nc(SCC(=O)Nc2ccc3c(c2)CCC3)[nH]c1=O	>77	0%	-18%	-7%	-7%	4%
O=S(=O)(Nc1cccc(-c2cn3ccsc3n2)c1)c1ccc(F)cc1	nt	-2%	25%	9%	20µM*	-1%
O=C(Nc1ccc2c(c1)OCCO2)c1ccc(Br)c(S(=O)(=O)N2CCOCC2)c1	nt	-3%	?	?	7.9µM*	-4%
COCCn1c(=O)c(C)nc2cnc(OC)nc21	nt	-6%	?	?	1%	-2%
S=c1nc[nH]c2c1ncn2Cc1ccco1	nt	-1%[11.5 µM]	18%[11.4 µM]	4%[11.4 µM]	26%[11.5 µM]	-2%[11.5 µM]
CC(=O)O[C@](C)(CCC=C(C)C)C1CC=C(C)CC1 (stereo not given in full)	nt	1%	nt	nt	13%	1%
Cc1ncc(CSc2ccccc2N)c(CO)c1O	nt	-1%[11.5 µM]	-8%[11.4 µM]	0%[11.4 µM]	-3%[11.5 µM]	-1%[11.5 µM]
COC(=O)N1[C@H](Cc2ccccc2)C=C[C@]1(C)C(=O)O	nt	-3%	24%	8%	-5%	0%
Cc1[nH]c(N)nc(=S)c1CCC(=O)O	nt	2%[11.5 µM]	10%[11.4 µM]	-2%[11.4 µM]	-1%[11.5 µM]	7%[11.5 µM]
C=C1C(=O)OC2C[C@@]3(C)CCCC(=C)[C@@H]3CC12 (stereo not given in full)	nt	0%	nt	nt	8%	1%
CCCCS(=O)(=O)/C=C\C=C/S(=O)(=O)CCCC	>77	-4%	6%	3%	3.2µM*	-1%
O=C(CN(Cc1ccco1)C(=O)CNS(=O)(=O)c1ccccc1)NCc1ccccc1	>77	-2%	13%	20µM*	4%	0%
Cc1c2cccc(Sc3ccccc3)c2c2c3c(cccc13)[S+](c1ccccc1)C2 (stereo not given)	nt	-5%[11.5 µM]	10%[11.4 µM]	2%[11.4 µM]	2%[11.5 µM]	5%[11.5 µM]
O=C(COC(=O)c1ccccc1NC(=O)c1ccco1)NCCC1=CCCCC1	>77	-4%	25µM*	?	8%	-4%
COc1ccccc1N1CCN(C(c2ccc(Cl)cc2)c2nnnn2C(C)(C)C)CC1 (stereo not given)	>77	-1%	2µM*	?	-6%	-2%
C[C@H]1C[C@@H]2[C@H]3CCC4=CC(=O)C=C[C@@]4(C)[C@]3(Cl)[C@@H](Cl)C[C@]2(C)[C@]1(O)C(=O)COP(=O)(O)O	nt	nt	6%[11.4 µM]	0%[11.4 µM]	nt	nt
O=C(c1ccccc1CCc1ccccc1)N1CCN(c2ccccn2)CC1	>77	-2%	16µM*	?	-34%	-2%
O=C(c1ccc(Cc2nc3ccccc3[nH]2)cc1)N1CCCCC1	nt	-3%	-19%	1%	nt	-3%
Cc1occc1-c1nnc(SCC(=O)Nc2ccccc2)n1Cc1ccccc1	nt	-2%	?	?	-22%	-2%
CCC(=O)N1CCN(c2nc(-c3ccccc3)c3c(c2C#N)CCCC3)CC1	nt	?	4µM*	?	?	nt
CS(C)(=O)=O	nt	-1%	nt	nt	4%	3%
CCN(CC)S(=O)(=O)c1cc(C(=O)OCC(=O)c2ccc3c(c2)NC(=O)CO3)ccc1F	?	-6%	?	?	32µM*	-4%
CCN1CCN(c2cc(C)c3cc(NC(=O)c4ccc(Br)o4)ccc3n2)CC1	5.1*	-1%	-1%	0%	-16%	-2%
CC(C)Cc1nc2oc3c(N4CCN(CCO)CC4)ncnc3c2c2c1CCCC2	?	-2%	16µM*	?	7%	-4%
O=C(CCc1ccccc1)Nc1c(F)c(F)c(F)c(F)c1F	nt	-1%	16µM*	?	19%	2%
CCn1c(C(=O)NCCCc2ccccc2)cc2sccc21	nt	-3%	-59%	?	nt	-4%
Cc1nnsc1NC(=O)OCC(C)C	>77	-1%	13µM*	?	?	-2%

Assay outcomes (PubChem)
